Reference: the antibiotic and cytotoxicity screens of Wong et al. (2023)
The whole screen tested about 39,000 compounds, of which about 3,300 (8.5%) were called active. The sample as a whole holds a higher share of actives than the screen did.

tested on: HepG2; assay: cytotoxicity call (relative viability < 0.9); settings: 10 µM

Row | Structure (SMILES) | cytotoxicity call
1 | CCC(CCC(C)C1CCC2C3CCC4CC(O)CCC4(C)C3CCC12C)C(C)C (centres undefined) | inactive
2 | C[C@H]1CN([C@@H](C)CO)C(=O)c2cc(NC(=O)C3CCCCC3)ccc2O[C@H]1CN(C)Cc1ccc(-c2ccccc2)cc1 | active
3 | Cc1noc(C)c1S(=O)(=O)Nc1ccc2c(c1)C(=O)N([C@H](C)CO)C[C@H](C)[C@H](CN(C)C(=O)Nc1ccccc1)OCCCC[C@H](C)O2 | inactive
4 | COc1ccc(NC(=O)Nc2ccc3c(c2)C(=O)N([C@H](C)CO)C[C@@H](C)[C@H](CN(C)Cc2ccc4c(c2)OCO4)OCCCC[C@@H](C)O3)cc1 | inactive
5 | C[C@@H]1CCCCO[C@H](CN(C)C(=O)Nc2ccc(C(F)(F)F)cc2)[C@@H](C)CN([C@@H](C)CO)C(=O)c2cc(NC(=O)Nc3ccc(C(F)(F)F)cc3)ccc2O1 | inactive
6 | COc1ccc(NC(=O)Nc2ccc3c(c2)C(=O)N([C@@H](C)CO)C[C@@H](C)[C@H](CN(C)CC2CCCCC2)O3)cc1 | inactive
7 | Oc1c(Cl)cc(Cl)c(Cl)c1Cc1c(O)c(Cl)cc(Cl)c1Cl | active
8 | CC(=O)N1[C@H](CNC(=O)CN2CCOCC2)[C@@H](c2ccccc2)[C@@H]1CO | inactive
9 | CC1(C)C=Cc2cc3ccc(=O)oc3cc2O1 | inactive
10 | COCC(=O)Nc1ccc2c(c1)C(=O)N(C)C[C@@H](OC)[C@H](C)CN(C(=O)Nc1ccccc1F)[C@H](C)CO2 | inactive
11 | Cc1ccc(S(=O)(=O)Nc2ccc3c(c2)C(=O)N([C@H](C)CO)C[C@H](C)[C@H](CN(C)C(=O)Cc2ccccc2)OCCCC[C@H](C)O3)cc1 | inactive
12 | C[C@@H]1CN([C@H](C)CO)C(=O)c2cccc(NC(=O)Nc3ccc(F)cc3)c2O[C@@H]1CN(C)S(=O)(=O)c1cn(C)cn1 | inactive
13 | C[C@@H]1CCCCO[C@H](CN(C)Cc2ccc(C(F)(F)F)cc2)[C@@H](C)CN([C@H](C)CO)C(=O)c2cc(NS(=O)(=O)c3ccc(Cl)cc3)ccc2O1 | active
14 | C[C@@H]1CCCCO[C@H](CN(C)S(=O)(=O)c2cccs2)[C@@H](C)CN([C@@H](C)CO)C(=O)c2cc(NC(=O)NC3CCCCC3)ccc2O1 | inactive
15 | C[C@@H]1CCCCO[C@@H](CN(C)C(=O)Nc2ccc3c(c2)OCO3)[C@H](C)CN([C@H](C)CO)C(=O)c2cc(NC(=O)C3CCCCC3)ccc2O1 | inactive
16 | C[C@@H]1CCCCO[C@@H](CN(C)Cc2ccncc2)[C@H](C)CN([C@H](C)CO)C(=O)c2cc(NC(=O)Nc3ccccc3)ccc2O1 | inactive
17 | C[C@@H]1CCCCO[C@@H](CN(C)C(=O)CCC(F)(F)F)[C@@H](C)CN([C@@H](C)CO)C(=O)c2cc(NS(=O)(=O)c3ccc(Cl)cc3)ccc2O1 | inactive
18 | C[C@H](CO)N1C[C@H](C)[C@@H](CN(C)C(=O)Cc2ccccc2)OCCCC[C@H](C)Oc2ccc(NS(=O)(=O)c3cccs3)cc2C1=O | inactive
19 | COc1cc(/C=C/C(=O)C2=C(NCCc3ccccc3)S[C@H](c3ccc(O)c(OC)c3)CC2=O)ccc1O | inactive
20 | O=C1C=CC(=O)N1c1ccc(O)cc1 | active
21 | C[C@@H]1CN([C@@H](C)CO)C(=O)c2cc(NS(=O)(=O)c3cccs3)ccc2O[C@H]1CN(C)S(=O)(=O)c1ccc(F)cc1 | inactive
22 | Cc1noc(C)c1NC(=O)N(C)C[C@H]1Oc2ccc(NC(=O)Nc3cccc4ccccc34)cc2C(=O)N([C@H](C)CO)C[C@@H]1C | inactive

Row | Structure (SMILES) | cytotoxicity call
23 | COc1ccc(S(=O)(=O)Nc2ccc3c(c2)C(=O)N([C@H](C)CO)C[C@@H](C)[C@@H](CN(C)S(=O)(=O)c2ccc(Cl)cc2)OCCCC[C@H](C)O3)cc1 | inactive
24 | Cc1ccc(S[C@]2(C(=O)NCC(C)C)CC(=O)N(Cc3ccccc3)[C@@H]2c2ccc(CO)cc2)cc1 | inactive
25 | CC(C)CC#Cc1cnc2c(c1)C(=O)N([C@H](C)CO)C[C@@H](C)[C@H](CN(C)S(=O)(=O)c1cccs1)O2 | inactive
26 | COc1ccc(NC(=O)Nc2ccc3c(c2)C(=O)N([C@H](C)CO)C[C@H](C)[C@H](CN(C)Cc2ccc4c(c2)OCO4)OCCCC[C@H](C)O3)cc1 | active
27 | COC[C@H]1C[C@@H](c2nc(-c3ccc4c(c3)COc3cc5c(ccc6[nH]c([C@@H]7CC[C@H](C)N7C(=O)[C@@H](NC(=O)OC)C(C)C)nc65)cc3-4)c[nH]2)N(C(=O)[C@H](NC(=O)OC)c2ccccc2)C1 | inactive
28 | O=C(C[C@@H]1CC[C@H]2[C@@H](COC[C@@H](O)CN2S(=O)(=O)c2cccc(Cl)c2)O1)NC1Cc2ccccc2C1 | inactive
29 | C[C@@H]1CN([C@@H](C)CO)C(=O)Cc2cc(NC(=O)CCN3CCOCC3)ccc2O[C@H]1CN(C)Cc1ccc(C(=O)Nc2ccccc2N)cc1 | inactive
30 | CC(=O)c1ccn[nH]1 | inactive
31 | O=C(CCCCCCC(=O)Nc1ccc([C@H]2C[C@H](c3ccccc3)O[C@H](c3ccccc3)O2)cc1)NO | inactive
32 | Cc1noc(C)c1S(=O)(=O)Nc1ccc2c(c1)CC(=O)N([C@H](C)CO)C[C@@H](C)[C@H](CN(C)S(C)(=O)=O)O2 | inactive
33 | C[C@@H]1CN([C@H](C)CO)C(=O)c2cc(C#Cc3ccccn3)cnc2O[C@H]1CN(C)C(=O)CCN1CCCCC1 | inactive
34 | CC(C)NC(=O)Nc1ccc2c(c1)C(=O)N([C@@H](C)CO)C[C@H](C)[C@@H](CN(C)CC1CCCCC1)OCCCC[C@H](C)O2 | inactive
35 | COc1ccc(CN(C)C[C@@H]2OCCCC[C@H](C)Oc3ccc(NC(=O)Nc4c(C)noc4C)cc3C(=O)N([C@@H](C)CO)C[C@H]2C)cc1 | inactive
36 | O=C1C(=O)N(C[C@@H](O)COc2cccc3ccccc23)C(=O)C(=O)N1C[C@@H](O)COc1cccc2ccccc12 | inactive
37 | CN(C)CCN1CCN(C)C2(CCN(S(=O)(=O)C3CC3)CC2)C1=O | inactive
38 | C=CCN1C(=O)[C@]2(O[C@H](CCO)[C@@H]([Si](C)(C)c3ccc(OC)cc3)[C@@H]2C)c2cc(N3C(=O)c4cccc5cccc3c45)ccc21 | active
39 | C[C@@H]1CN([C@@H](C)CN=[N+]=[N-])C(=O)c2cc(NC(=O)Nc3ccccc3)ccc2O[C@@H](C)CCCCO[C@H]1CN(C)S(=O)(=O)c1ccc(F)cc1 | active
40 | COc1ccc(NC(=O)N(C)C[C@H]2OCCCC[C@H](C)Oc3ccc(NC(=O)Nc4c(C)noc4C)cc3C(=O)N([C@H](C)CO)C[C@@H]2C)cc1 | inactive
41 | CCC(=O)N1C[C@]2(CN(C2)C(=O)CN2CCOCC2)c2c([nH]c3cc(ccc23)OC)[C@H]1CO | inactive
42 | Cc1ccc(S(=O)(=O)Nc2ccc3c(c2)C(=O)N([C@H](C)CO)C[C@H](C)[C@@H](CN(C)Cc2ccc(C(F)(F)F)cc2)OCCCC[C@H](C)O3)cc1 | active
43 | Cc1ccc(S(=O)(=O)N(C)C[C@H]2OCCCC[C@@H](C)Oc3ccc(NC(=O)Nc4ccc(C(F)(F)F)cc4)cc3C(=O)N([C@H](C)CO)C[C@@H]2C)cc1 | inactive
